Only some compounds are listed: those with a hit (about 1.6% of all), similar ones and a draw of the others.
KCNQ2 block = inhibitors of rat KCNQ2 potassium channel. CHO-K1 KCNQ2, FluxOR thallium flux, 20 min; active compounds read low. B-score at 10 µM. 310,000 compounds, 1.1% hits. AID 2156;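 active = fluorescence ratio B-score at most minus 3 library SDs, with starting brightness B-score within 2 library SDs, cut at about -5.5 in these data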
KCNQ2 pot = enhances the rat KCNQ2 potassium channel; O88943; CHO-K1 KCNQ2, FluxOR thallium flux fluorescence; active compounds read high; B-score at 10 µM; 310,000 compounds, 0.54% hits;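 active = fluorescence ratio B-score at least 3 SD of library B-scores, with initial fluorescence B-score within 3 of them, cut at about 5.3 in these data; same plate scores as AID 2156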;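 note: B-score of peak minus minimum over baseline fluorescence ratio after K+ and Tl+ stimulus; positive B-score means potentiation of KCNQ2 with more thallium influx and brighter signal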
Kir21 conf inh = confirmation of mouse Kir2.1 potassium channel inhibitors. 2,300 compounds, 41% hits. AID 2032. Tl flux remaining, % of negative control (active compounds read low), % at 10 µM. shares compounds with KCNQ2 pot. Kir2.1-expressing cells, FluxOR thallium flux fluorescence; active compounds read low;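 active = Primary-screen hit whose thallium flux fell at least 3 control SD below untreated wells in both duplicates, with normal baseline fluorescence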;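 note: 0% = blank wells without stimulus and 100% = stimulated no-compound controls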
HEK293 ctr = counter-screen for Kir2.1 inhibitors: effect in parental HEK293 cells; shares compounds with KCNQ2 pot; FluxOR thallium flux fluorescence; 0% = unstimulated blank wells; 2,300 compounds, 19% hits; AID 2105; FluxOR signal as % of negative control (100 = no effect), % at 10 µM;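 active = dye signal at least 3 control SD above or below untreated wells in both duplicates, raw fluorescence within 3, either direction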;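 note: percent is based on the flux ratio of peak minus minimum fluorescence over baseline F0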
CHO-K1 Tl ctr = counter-screen for KCNQ2 potentiators: effect in parental CHO-K1 cells | activity increase over 3SD of controls, % at 10 µM | 1,200 compounds, 43% hits | shares compounds with KCNQ2 pot | FluxOR thallium flux fluorescence; zero = vehicle mean+3SD, 100% = vehicle-minus-blank window | AID 2282;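 active = signal rise of at least 3 SD above the untreated control mean, in both duplicate wells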;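 note: counter screen of KCNQ2 potentiator hits so any rise reflects channel-independent effects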
KCNQ1 pot spec = selectivity of KCNQ2 potentiators: effect on human KCNQ1; activation over 3SD threshold, % at 10 µM; CHO KCNQ1 stable, FluxOR thallium flux fluorescence; beyond 3SD, as % of vehicle-control signal; 1,200 compounds, 28% hits; shares compounds with KCNQ2 pot;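 active = fluorescence ratio rise of at least 3 SD of vehicle wells above their mean, in both replicate wells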;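 note: 0% = vehicle mean plus 3 SD and 100% = vehicle minus unstimulated blank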
Target sequence (P51787 whole entry, looked up): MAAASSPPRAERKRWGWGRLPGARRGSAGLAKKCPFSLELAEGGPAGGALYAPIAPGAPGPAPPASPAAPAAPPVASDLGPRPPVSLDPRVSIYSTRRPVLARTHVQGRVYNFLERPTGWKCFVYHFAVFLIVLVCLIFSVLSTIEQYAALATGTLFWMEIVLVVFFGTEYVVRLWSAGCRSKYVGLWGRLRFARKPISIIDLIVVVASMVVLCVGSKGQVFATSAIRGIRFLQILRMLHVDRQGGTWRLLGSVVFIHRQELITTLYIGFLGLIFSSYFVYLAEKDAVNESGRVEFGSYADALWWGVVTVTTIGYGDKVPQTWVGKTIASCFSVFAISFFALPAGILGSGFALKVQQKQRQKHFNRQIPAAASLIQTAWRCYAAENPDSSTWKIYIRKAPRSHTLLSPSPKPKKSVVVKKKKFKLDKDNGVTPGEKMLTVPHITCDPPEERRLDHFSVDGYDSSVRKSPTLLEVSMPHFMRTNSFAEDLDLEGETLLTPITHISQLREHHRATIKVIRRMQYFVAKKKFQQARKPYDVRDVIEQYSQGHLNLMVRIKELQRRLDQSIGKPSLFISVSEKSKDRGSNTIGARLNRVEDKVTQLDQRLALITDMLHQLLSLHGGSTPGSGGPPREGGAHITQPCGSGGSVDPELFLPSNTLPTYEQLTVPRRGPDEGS
KCNQ2 pot confirm = rat KCNQ2 channel potentiator confirmation. shares compounds with KCNQ2 pot. CHO-KCNQ2 cells, FluxOR thallium flux fluorescence. potentiation, less the hit threshold, % at 10 µM. 1,200 compounds, 68% hits. AID 2287;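 active = fluorescence ratio rising 3 SD or more over the vehicle control mean in both replicates, plus primary screen hit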;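 note: peak minus minimum thallium fluorescence divided by baseline after K/Tl stimulus; 0% = vehicle mean plus 3 SD and 100% = vehicle minus unstimulated blank difference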
Kir21 spec = tests whether KCNQ2 potentiators also affect mouse Kir2.1 | activity over 3SD threshold, % at 10 µM | shares compounds with KCNQ2 pot | AID 2345 | 1,200 compounds, 2% hits | HEK293 Kir2.1, FluxOR thallium flux fluorescence;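 active = fluorescence ratio rise of at least 3 SD above the vehicle-control mean, seen in both replicates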;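 note: 0% = vehicle mean plus 3 SD and 100% = vehicle minus no-stimulus blank window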
KCNQ2 W236L pot = KCNQ2 potentiators acting on retigabine-insensitive rat KCNQ2 W236L mutant; shares compounds with KCNQ2 pot; CHO KCNQ2-W236L, automated patch clamp current; current increase over 3SD of negative controls (%), active compounds read high, % at 25 µM; 940 compounds, 10% hits; AID 2558;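 active = current increase at least 3 SD of the untreated controls above them in both duplicate recordings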
* hit, by the source's call; i = inactive; . = no result shown.

SMILES | KCNQ2 block | KCNQ2 pot | Kir21 conf inh | HEK293 ctr | CHO-K1 Tl ctr | KCNQ1 pot spec | KCNQ2 pot confirm | Kir21 spec | others
COC(=O)/C(C#N)=C/c1c(-c2ccccc2)nc2n1CCS2 | i | . | . | . | . | . | . | .
COc1ccc(C2=NC(CO)(CO)CO2)cc1 | i | . | . | . | . | . | . | .
c1ccc(COc2ccc(OCCCNC3CCCC3)cc2)cc1 | i | . | 30%* | i | . | . | . | .
Cc1cc(NC(=O)CS(=O)(=O)c2cn(Cc3ccc(F)cc3)c3ccccc23)no1 | i | . | . | . | . | . | . | .
O=C(CCC1CCCCC1)Nc1ccccc1O | i | 4.5 | . | . | . | . | . | .
COc1ccc(S(=O)(=O)NNC(=O)C23CC4CC(CC(C4)C2)C3)cc1 | i | . | . | . | . | . | . | .
O=C(O)c1cc(NN=C2c3ccccc3-c3ccccc32)ccc1Cl | i | 9.2* | i | i | 51* | -14 | 51* | -44 | KCNQ2 W236L pot=22%*
CCCCCCCCNC(C)C(O)c1ccc(SC(C)C)cc1 (stereo not given) | i | 6.8* | . | . | -56 | -20 | -46 | -62
COc1ccc(C(=O)NNC(=O)C(=O)Nc2cccc3ccccc23)cc1 | i | 10* | i | 156%* | 2.3* | -20 | -2 | -23 | KCNQ2 W236L pot=i
CCc1ccc(-c2cc(C(=O)N/N=C/c3ccco3)[nH]n2)cc1 | i | 1.3 | . | . | . | . | . | .
Cc1cc(OCC(=O)NCC(c2cccs2)N2CCOCC2)ccc1C(C)C (stereo not given) | i | . | . | . | . | . | . | .
CSc1nnc(-c2sccc2OCc2ccccc2)n1C | i | . | . | . | . | . | . | .
CC(=O)c1ccc(S(=O)(=O)N2CCCc3ccccc32)cc1 | i | . | . | . | . | . | . | .
CCCC(CCC)C(=O)Nc1ccc2c(c1)N(C(=O)CCN1CCN(C)CC1)c1ccccc1CC2 | i | 0.81 | . | . | . | . | . | .
C=CCn1c(SCc2ccc(C#N)cc2)nnc1-c1cccc(Cl)c1 | i | . | 52%* | 72%* | . | . | . | .
CCCCCCCn1c(NC(=O)CC)nc2ccccc21 | i | 10* | i | i | -21 | -5 | 61* | -45 | KCNQ2 W236L pot=i
O=C(N/N=C/c1ccco1)c1cc(-c2ccc3ccccc3c2)n[nH]1 | i | 9.2* | i | i | 54* | -13 | 32* | -27 | KCNQ2 W236L pot=i
COc1ccc(CNCCC(c2ccc(F)cc2)c2ccc(OC(C)C)cc2)cc1OC (stereo not given) | i | . | 44%* | i | . | . | . | .
CCCCc1ccc(-c2ccc(Br)cc2O)nc1 | i | 6* | i | i | -11 | 59* | -9 | -30
CC(C)Oc1ccc(C(CCN)C2CCCCC2)cc1 (stereo not given) | i | . | 44%* | 65%* | . | . | . | .
CNC(=O)C(C#N)(Cc1cc(C(C)=O)ccc1OC)Cc1cc(C(C)=O)ccc1OC | i | . | . | . | . | . | . | .
CCn1c(-c2cc(-c3cc(OC)ccc3OC)nc3ccccc23)n[nH]c1=S | i | . | . | . | . | . | . | .
NS(=O)(=O)c1ccc(CCNCc2cc(Br)ccc2OCc2ccccc2F)cc1 | i | . | 64%* | i | . | . | . | .
CCn1c(SCc2cccc(OC)c2)nc2ccccc2c1=O | i | . | . | . | . | . | . | .
COCCN(C(=O)c1ccc(-c2ccc(Cl)cc2)o1)c1c(N)n(Cc2ccccc2)c(=O)[nH]c1=O | i | . | . | . | . | . | . | .
SMILES | KCNQ2 block | KCNQ2 pot | Kir21 conf inh | HEK293 ctr | CHO-K1 Tl ctr | KCNQ1 pot spec | KCNQ2 pot confirm | Kir21 spec | others
Cn1c(Cc2cccs2)nnc1SCC(=O)Nc1ccccc1F | i | . | . | . | . | . | . | .
O=C(NC(=S)Nc1ccc(N2CCCCC2)cc1)c1cccs1 | i | 5.8* | i | 126%* | -8 | -10 | 3.0* | -38 | KCNQ2 W236L pot=i
Cc1ccccc1CC(=O)NC1CCCc2ccccc21 (stereo not given) | i | . | . | . | . | . | . | .
CN1CCN(/C=C(\C#N)S(=O)(=O)c2ccc(Cl)cc2)CC1 | i | . | . | . | . | . | . | .
CCC(NC(=S)NC1CCCCC1)c1ccc(C)cc1 (stereo not given) | i | 22* | i | i | -6 | -15 | 71* | -46 | KCNQ2 W236L pot=i
CCCCOc1ccc(Br)cc1CSC(=N)N | i | 0.15 | 20%* | i | . | . | . | .
Cc1cccc(C(=O)CC(=O)c2cc(Cl)ccc2O)c1 | i | 0.16 | . | . | . | . | . | .
COC(=O)c1ccc(CNC(=O)COC(=O)c2ccccc2-c2ccccc2)cc1 | i | 0.54 | . | . | . | . | . | .
CCN(c1ccc(OC)cc1)S(=O)(=O)c1csc(C(=O)N2CCCC2)c1 | i | . | . | . | . | . | . | .
N#C/C(=C\c1cn(CCOc2ccccc2)c2ccccc12)C(=O)NCc1cccs1 | i | 1.3 | . | . | . | . | . | .
COc1ccc(C(=O)N/C(=C/c2cccs2)c2nc3ccccc3[nH]2)cc1OC | i | 1.1 | . | . | . | . | . | .
CC(C)C1Oc2ccccc2N(CC(=O)NC2CCCCC2)C1=O (stereo not given) | i | 0.41 | . | . | . | . | . | .
CCOC(=O)c1c(S(=O)(=O)NCC(=O)N2CCN(c3ccccc3)CC2)c(C)n(C)c1C | i | . | . | . | . | . | . | .
CCOC(=O)/C(=C\c1cccnc1)C(=O)c1cc(C(C)=O)c(Nc2ccccc2)s1 | i | . | . | . | . | . | . | .
CCC1=NN(C(=O)c2ccc([N+](=O)[O-])cc2)C(O)(c2ccccc2)C1 (stereo not given) | i | 2.1 | . | . | . | . | . | .
Cc1ccc(Oc2ccccc2NC(=O)CN2C(=O)NC3(CCCC3)C2=O)cc1 | i | 6.3* | i | i | 26* | 22* | 13* | -36 | KCNQ2 W236L pot=i
Cc1ccc(NC(=O)CN(c2ccccc2)S(=O)(=O)N(C)C)cc1 | i | . | . | . | . | . | . | .
O=[N+]([O-])c1ccc(S(=O)(=O)c2ccccc2)nc1 | -5.9* | -5.9 | i | 70%* | . | . | . | .
CN(c1ccccc1)S(=O)(=O)c1ccc2c(c1)oc(=O)n2C | i | 0.4 | . | . | . | . | . | .
COc1cc(/C=C2\C(=O)ON=C2c2ccccc2)cc(Br)c1O | i | 2 | i | 51%* | . | . | . | .
COc1ccc(/C=N/NC(=S)SC)cc1OC | i | 0.18 | . | . | . | . | . | .
COc1ccccc1NC(=O)CC1CCCC1 | i | 0.84 | . | . | . | . | . | .
COCCn1c(=S)[nH]c2sc3c(c2c1=O)CCC(C)C3 (stereo not given) | i | 16* | i | i | 0 | 3.6* | 71* | 11* | KCNQ2 W236L pot=i
Cc1sc2nc(SCC(N)=O)n(-c3ccccc3)c(=O)c2c1C | i | . | . | . | . | . | . | .
COC(=O)N/N=C/c1cc(Br)ccc1O | i | . | . | . | . | . | . | .
